Columns and labels:
Assay in all cases: DAPPL (digital affinity profiling via proximity ligation, sequencing); 10 mM Tris-HCl pH 7.5, 50 mM NaCl, 1 mM DTT, 4% glycerol, room temperature, 30 min; GST-TFs on glutathione beads, 16-mer random dsDNA library, 0.1% formaldehyde crosslink after washing; high values mean tight binding
FEV = biological target: T1, FEV (Homo sapiens, UniProt Q99581 1-238); settings: protein: recombinant; tags: N-terminal GST; dsDNA, one strand shown
T1 sequence: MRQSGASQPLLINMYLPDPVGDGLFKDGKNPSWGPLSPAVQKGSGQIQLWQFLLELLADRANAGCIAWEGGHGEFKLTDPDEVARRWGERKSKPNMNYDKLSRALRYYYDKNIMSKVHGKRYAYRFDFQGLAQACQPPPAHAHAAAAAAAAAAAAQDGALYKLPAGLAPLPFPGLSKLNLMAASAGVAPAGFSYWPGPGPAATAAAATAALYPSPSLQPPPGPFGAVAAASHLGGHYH
Procedure, shortened: (§1)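 Binding signal is each hexamer's read frequency for a factor divided by its frequency in the tag-only sample. The factors were GST-fused human transcription factors from yeast, captured on glutathione beads, DNA-barcoded and pooled with that sample. Pools were incubated with 200 nmole of a random double-stranded 16-mer DNA library in Tris/NaCl/DTT/glycerol buffer at room temperature for 30 min, then washed, crosslinked with 0.1% formaldehyde, proximity-ligated with BsaI/T4 ligase (1 h, 37 °C), PCR-amplified and sequenced on an Illumina NextSeq500.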

ETV5 = ETV5 (Homo sapiens, UniProt P41161 1-510); settings: protein: recombinant; tags: N-terminal GST; dsDNA, one strand shown
Sequence of ETV5 (P41161 whole entry): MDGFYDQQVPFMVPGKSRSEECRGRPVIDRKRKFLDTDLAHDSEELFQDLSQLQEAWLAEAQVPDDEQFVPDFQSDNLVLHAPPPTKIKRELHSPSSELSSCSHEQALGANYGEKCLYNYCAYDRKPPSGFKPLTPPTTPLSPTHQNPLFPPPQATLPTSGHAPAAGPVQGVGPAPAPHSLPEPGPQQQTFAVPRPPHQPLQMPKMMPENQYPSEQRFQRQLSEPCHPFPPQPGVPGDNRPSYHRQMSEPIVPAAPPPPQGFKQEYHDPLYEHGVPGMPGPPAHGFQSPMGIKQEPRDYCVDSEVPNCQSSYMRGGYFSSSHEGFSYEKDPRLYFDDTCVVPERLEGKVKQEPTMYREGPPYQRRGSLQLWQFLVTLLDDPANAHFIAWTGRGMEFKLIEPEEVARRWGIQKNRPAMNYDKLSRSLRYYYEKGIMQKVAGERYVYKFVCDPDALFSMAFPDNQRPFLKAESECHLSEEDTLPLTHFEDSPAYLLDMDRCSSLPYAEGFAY
Procedure, shortened: as §1

HSF1 = HSF1 (Homo sapiens, UniProt Q00613 1-529); settings: protein: recombinant; tags: N-terminal GST; chain copies: 3; dsDNA, one strand shown
Sequence of HSF1 (Q00613 whole entry): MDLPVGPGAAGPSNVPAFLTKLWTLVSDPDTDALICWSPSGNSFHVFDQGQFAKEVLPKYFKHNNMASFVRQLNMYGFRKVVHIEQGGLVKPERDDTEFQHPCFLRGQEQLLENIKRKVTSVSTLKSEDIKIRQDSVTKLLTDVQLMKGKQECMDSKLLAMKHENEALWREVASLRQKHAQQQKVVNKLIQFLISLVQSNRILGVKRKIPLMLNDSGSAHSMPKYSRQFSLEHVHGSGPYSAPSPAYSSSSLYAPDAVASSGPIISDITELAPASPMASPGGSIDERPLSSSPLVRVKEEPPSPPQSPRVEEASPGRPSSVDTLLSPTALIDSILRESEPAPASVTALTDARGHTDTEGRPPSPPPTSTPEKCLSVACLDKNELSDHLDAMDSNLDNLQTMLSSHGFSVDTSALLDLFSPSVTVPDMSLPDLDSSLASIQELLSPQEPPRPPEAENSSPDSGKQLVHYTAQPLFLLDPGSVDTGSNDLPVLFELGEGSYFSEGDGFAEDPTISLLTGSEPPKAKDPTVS
Procedure, shortened: as §1

SPIC = biological target: T2, SPIC (Homo sapiens, UniProt Q8N5J4 1-248); settings: protein: recombinant; tags: N-terminal GST; dsDNA, one strand shown
T2 sequence: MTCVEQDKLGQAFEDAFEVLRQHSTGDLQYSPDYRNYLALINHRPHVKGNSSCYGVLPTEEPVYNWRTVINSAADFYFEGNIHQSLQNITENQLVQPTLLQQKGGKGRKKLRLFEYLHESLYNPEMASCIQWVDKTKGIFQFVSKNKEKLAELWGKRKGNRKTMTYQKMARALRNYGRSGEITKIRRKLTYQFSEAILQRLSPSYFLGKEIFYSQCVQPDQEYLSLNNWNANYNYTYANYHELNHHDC
Procedure, shortened: as §1

ELF4 = ELF4 (Homo sapiens, UniProt Q99607 1-663); settings: protein: recombinant; tags: N-terminal GST; dsDNA, one strand shown
Sequence of ELF4 (Q99607 whole entry): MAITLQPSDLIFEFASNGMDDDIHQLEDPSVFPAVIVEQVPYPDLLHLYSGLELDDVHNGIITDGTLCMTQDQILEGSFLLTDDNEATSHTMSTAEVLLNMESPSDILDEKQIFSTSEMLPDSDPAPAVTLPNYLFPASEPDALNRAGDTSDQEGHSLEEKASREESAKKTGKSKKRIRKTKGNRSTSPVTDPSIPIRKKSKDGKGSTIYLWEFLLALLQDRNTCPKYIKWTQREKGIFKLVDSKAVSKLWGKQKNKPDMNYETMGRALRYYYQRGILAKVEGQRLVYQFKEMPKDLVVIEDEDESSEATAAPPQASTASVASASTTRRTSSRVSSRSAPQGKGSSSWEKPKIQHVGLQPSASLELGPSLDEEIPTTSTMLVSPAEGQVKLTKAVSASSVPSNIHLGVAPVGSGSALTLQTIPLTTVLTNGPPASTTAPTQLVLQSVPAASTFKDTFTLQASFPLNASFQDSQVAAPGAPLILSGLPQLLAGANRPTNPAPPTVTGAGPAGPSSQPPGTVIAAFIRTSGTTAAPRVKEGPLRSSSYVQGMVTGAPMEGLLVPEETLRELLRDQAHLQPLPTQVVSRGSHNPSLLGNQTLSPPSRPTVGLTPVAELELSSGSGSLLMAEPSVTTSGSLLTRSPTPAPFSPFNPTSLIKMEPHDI
Procedure, shortened: as §1

ELK4 = biological target: T3, ELK4 (Homo sapiens, UniProt P28324-2 1-405); settings: protein: recombinant; tags: N-terminal GST; dsDNA, one strand shown
T3 sequence: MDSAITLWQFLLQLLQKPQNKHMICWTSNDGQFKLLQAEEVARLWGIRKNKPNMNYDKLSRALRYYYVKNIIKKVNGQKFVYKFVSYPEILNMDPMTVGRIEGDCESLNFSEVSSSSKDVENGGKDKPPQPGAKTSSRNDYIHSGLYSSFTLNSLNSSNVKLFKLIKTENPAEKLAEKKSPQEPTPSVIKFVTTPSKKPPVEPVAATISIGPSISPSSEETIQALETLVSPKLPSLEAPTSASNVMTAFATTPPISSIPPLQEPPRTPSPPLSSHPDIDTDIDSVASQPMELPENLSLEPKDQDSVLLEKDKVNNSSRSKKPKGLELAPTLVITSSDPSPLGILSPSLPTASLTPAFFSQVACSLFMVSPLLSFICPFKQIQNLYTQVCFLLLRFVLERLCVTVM
Procedure, shortened: as §1

ETV2 = biological target: T4, ETV2 (Homo sapiens, UniProt O00321 1-342); settings: protein: recombinant; tags: N-terminal GST; dsDNA, one strand shown
T4 sequence: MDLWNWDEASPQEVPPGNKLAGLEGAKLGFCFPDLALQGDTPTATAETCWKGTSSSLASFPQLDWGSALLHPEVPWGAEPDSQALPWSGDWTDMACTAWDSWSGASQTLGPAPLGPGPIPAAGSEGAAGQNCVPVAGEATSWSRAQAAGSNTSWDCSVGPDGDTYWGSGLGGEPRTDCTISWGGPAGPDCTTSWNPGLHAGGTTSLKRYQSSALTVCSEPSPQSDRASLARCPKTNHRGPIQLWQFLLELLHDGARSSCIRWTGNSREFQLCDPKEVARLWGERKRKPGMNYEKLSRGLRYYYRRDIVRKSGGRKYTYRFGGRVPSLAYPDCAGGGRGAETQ
Procedure, shortened: as §1

ELF3 = biological target: T5, ELF3 (Homo sapiens, UniProt P78545 1-371); settings: protein: recombinant; tags: N-terminal GST; dsDNA, one strand shown
T5 sequence: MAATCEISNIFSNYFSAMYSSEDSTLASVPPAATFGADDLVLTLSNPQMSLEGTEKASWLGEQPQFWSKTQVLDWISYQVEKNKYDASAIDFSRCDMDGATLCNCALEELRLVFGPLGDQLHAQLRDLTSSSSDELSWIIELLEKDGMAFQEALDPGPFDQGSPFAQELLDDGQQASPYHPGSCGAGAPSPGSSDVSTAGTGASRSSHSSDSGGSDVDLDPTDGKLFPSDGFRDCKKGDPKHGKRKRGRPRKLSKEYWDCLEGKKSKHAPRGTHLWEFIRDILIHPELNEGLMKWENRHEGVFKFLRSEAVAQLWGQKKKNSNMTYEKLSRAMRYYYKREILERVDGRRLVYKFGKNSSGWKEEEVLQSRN
Procedure, shortened: as §1

CRX = CRX (Homo sapiens, UniProt O43186 1-299); settings: protein: recombinant; tags: N-terminal GST; dsDNA, one strand shown
Sequence of CRX (O43186 whole entry): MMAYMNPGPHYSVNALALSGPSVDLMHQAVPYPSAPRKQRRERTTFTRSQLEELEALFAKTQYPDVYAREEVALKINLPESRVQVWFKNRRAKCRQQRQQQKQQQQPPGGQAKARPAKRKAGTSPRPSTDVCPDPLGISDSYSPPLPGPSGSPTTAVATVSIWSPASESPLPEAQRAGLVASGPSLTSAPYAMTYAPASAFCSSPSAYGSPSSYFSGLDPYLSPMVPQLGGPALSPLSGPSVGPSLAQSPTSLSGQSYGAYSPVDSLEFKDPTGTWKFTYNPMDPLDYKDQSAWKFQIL
Procedure, shortened: as §1

ETV1 = ETV1 (Homo sapiens, UniProt P50549 1-477); settings: protein: recombinant; tags: N-terminal GST; dsDNA, one strand shown
Sequence of ETV1 (P50549 whole entry): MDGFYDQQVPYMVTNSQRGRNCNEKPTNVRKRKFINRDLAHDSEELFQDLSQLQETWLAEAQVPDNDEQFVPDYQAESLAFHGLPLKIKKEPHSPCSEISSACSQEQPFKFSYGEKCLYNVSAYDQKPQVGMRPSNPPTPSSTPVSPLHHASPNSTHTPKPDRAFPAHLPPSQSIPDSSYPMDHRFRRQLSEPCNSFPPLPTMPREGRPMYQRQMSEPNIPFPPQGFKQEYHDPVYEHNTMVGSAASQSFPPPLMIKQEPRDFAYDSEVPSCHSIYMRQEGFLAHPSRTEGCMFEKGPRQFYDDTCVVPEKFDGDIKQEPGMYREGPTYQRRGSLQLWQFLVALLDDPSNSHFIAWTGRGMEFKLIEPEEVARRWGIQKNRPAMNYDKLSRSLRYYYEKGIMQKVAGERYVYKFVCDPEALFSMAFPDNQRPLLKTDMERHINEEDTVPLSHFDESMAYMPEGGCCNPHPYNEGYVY
Procedure, shortened: as §1

ERF = biological target: T6, ERF (Homo sapiens, UniProt P50548 1-548); settings: protein: recombinant; tags: N-terminal GST; dsDNA, one strand shown
T6 sequence: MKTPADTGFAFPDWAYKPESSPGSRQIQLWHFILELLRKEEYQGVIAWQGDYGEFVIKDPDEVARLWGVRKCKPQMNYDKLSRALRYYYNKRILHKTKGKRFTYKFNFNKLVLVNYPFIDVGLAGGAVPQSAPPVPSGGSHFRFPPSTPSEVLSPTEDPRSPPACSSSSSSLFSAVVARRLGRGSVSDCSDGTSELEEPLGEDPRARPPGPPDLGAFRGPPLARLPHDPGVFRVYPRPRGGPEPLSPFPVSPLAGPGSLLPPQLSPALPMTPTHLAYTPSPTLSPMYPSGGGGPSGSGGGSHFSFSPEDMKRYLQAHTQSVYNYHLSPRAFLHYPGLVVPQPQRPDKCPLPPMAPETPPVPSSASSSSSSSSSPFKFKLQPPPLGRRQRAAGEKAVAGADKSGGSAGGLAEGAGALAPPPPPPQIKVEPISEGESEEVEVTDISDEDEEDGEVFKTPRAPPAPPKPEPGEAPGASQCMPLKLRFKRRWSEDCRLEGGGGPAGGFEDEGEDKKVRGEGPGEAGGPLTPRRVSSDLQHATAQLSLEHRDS
Procedure, shortened: as §1

ETV3L = biological target: T7, ETV3L (Homo sapiens, UniProt Q6ZN32 1-361); settings: protein: recombinant; tags: N-terminal GST; dsDNA, one strand shown
T7 sequence: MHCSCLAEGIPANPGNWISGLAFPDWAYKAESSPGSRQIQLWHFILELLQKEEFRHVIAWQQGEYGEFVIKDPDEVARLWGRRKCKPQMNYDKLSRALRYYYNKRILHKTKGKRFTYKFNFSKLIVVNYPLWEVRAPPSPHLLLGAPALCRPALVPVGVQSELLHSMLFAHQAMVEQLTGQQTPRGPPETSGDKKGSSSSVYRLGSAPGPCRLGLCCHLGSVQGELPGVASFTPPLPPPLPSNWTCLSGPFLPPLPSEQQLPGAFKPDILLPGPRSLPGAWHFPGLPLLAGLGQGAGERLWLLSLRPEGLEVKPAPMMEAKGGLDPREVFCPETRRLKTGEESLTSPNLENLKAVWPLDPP
Procedure, shortened: as §1

ETS2 = biological target: T8, ETS2 (Homo sapiens, UniProt P15036 1-469); settings: protein: recombinant; tags: N-terminal GST; dsDNA, one strand shown
T8 sequence: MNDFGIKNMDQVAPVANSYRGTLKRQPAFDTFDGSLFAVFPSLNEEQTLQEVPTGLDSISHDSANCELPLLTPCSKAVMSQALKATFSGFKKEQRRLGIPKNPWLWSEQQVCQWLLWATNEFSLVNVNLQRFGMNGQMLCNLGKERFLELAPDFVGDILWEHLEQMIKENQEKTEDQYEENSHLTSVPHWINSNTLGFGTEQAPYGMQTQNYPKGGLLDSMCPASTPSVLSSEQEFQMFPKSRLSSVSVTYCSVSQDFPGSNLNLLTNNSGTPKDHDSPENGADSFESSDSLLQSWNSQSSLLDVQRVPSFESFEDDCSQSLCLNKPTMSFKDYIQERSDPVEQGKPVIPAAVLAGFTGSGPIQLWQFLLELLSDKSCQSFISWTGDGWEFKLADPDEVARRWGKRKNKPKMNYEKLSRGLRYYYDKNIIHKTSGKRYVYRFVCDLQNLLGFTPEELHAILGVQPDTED
Procedure, shortened: as §1

SPDEF = biological target: T9, SPDEF (Homo sapiens, UniProt O95238 1-335); settings: protein: recombinant; tags: N-terminal GST; dsDNA, one strand shown
T9 sequence: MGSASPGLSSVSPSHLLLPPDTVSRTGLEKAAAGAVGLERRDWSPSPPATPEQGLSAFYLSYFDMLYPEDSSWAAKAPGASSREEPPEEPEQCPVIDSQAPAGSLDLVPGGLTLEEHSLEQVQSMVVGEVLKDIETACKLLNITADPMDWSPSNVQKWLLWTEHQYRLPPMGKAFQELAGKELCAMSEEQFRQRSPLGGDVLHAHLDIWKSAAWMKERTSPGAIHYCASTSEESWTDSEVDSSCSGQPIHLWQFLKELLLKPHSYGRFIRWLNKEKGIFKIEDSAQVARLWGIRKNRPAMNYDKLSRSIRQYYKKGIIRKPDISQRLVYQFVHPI
Procedure, shortened: as §1

ETV7 = biological target: T10, ETV7 (Homo sapiens, UniProt Q9Y603 1-341); settings: protein: recombinant; tags: N-terminal GST; dsDNA, one strand shown
T10 sequence: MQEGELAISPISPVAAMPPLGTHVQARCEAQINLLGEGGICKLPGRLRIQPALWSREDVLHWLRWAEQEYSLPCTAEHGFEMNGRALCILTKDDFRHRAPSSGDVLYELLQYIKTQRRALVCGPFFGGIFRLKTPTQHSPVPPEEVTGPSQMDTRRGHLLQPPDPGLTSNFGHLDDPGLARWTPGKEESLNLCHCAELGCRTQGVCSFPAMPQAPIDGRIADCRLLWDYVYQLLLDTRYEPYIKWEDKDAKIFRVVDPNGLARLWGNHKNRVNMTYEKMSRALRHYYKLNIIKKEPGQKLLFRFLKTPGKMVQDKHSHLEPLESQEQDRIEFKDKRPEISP
Procedure, shortened: as §1

ELF5 = biological target: T11, ELF5 (Homo sapiens, UniProt Q9UKW6-2 1-255); settings: protein: recombinant; tags: N-terminal GST; dsDNA, one strand shown
T11 sequence: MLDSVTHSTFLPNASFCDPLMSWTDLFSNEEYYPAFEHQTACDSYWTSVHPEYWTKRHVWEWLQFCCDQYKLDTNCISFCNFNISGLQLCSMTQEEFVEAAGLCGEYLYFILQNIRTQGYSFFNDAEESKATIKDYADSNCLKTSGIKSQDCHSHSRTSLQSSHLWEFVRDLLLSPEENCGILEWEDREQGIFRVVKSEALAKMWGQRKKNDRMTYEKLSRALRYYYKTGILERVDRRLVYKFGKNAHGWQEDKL
Procedure, shortened: as §1

ETV3 = biological target: T12, ETV3 (Homo sapiens, UniProt P41162-2 1-143); settings: protein: recombinant; tags: N-terminal GST; dsDNA, one strand shown
T12 sequence: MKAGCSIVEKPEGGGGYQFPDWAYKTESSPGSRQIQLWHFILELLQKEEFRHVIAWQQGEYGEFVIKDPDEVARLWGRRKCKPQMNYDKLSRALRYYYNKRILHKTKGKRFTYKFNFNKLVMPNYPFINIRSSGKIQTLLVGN
Procedure, shortened: as §1

ETV6 = ETV6 (Homo sapiens, UniProt P41212 1-452); settings: protein: recombinant; tags: N-terminal GST; dsDNA, one strand shown
Sequence of ETV6 (P41212 whole entry): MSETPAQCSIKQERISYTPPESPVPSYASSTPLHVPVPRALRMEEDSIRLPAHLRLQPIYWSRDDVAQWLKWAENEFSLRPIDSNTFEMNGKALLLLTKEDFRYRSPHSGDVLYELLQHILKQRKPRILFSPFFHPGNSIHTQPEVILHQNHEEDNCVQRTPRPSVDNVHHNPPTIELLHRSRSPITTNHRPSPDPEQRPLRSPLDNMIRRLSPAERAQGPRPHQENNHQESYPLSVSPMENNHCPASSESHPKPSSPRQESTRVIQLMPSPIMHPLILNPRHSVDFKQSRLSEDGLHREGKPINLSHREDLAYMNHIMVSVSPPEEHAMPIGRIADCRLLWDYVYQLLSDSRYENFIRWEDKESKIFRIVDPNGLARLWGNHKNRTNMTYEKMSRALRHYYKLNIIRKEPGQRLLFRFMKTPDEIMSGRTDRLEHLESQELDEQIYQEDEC
Procedure, shortened: as §1

GATCCT
binding signal (FEV): 1.23 fold enrichment (6-mer frequency, TF over GST control) | binding signal (ETV5): 1.27 fold enrichment (6-mer frequency, TF over GST control) | binding signal (HSF1): 1.41 fold enrichment (6-mer frequency, TF over GST control) | binding signal (SPIC): 1.21 fold enrichment (6-mer frequency, TF over GST control) | binding signal (ELF4): 1.35 fold enrichment (6-mer frequency, TF over GST control) | binding signal (ELK4): 1.24 fold enrichment (6-mer frequency, TF over GST control) | binding signal (ETV2): 1.43 fold enrichment (6-mer frequency, TF over GST control) | binding signal (ELF3): 1.03 fold enrichment (6-mer frequency, TF over GST control) | binding signal (CRX): 1.66 fold enrichment (6-mer frequency, TF over GST control) | binding signal (ETV1): 1.34 fold enrichment (6-mer frequency, TF over GST control) | binding signal (ERF): 1.3 fold enrichment (6-mer frequency, TF over GST control) | binding signal (ETV3L): 1.21 fold enrichment (6-mer frequency, TF over GST control) | binding signal (ETS2): 1.32 fold enrichment (6-mer frequency, TF over GST control) | binding signal (SPDEF): 1.84 fold enrichment (6-mer frequency, TF over GST control) | binding signal (ETV7): 1.2 fold enrichment (6-mer frequency, TF over GST control) | binding signal (ELF5): 1.29 fold enrichment (6-mer frequency, TF over GST control) | binding signal (ETV3): 1.25 fold enrichment (6-mer frequency, TF over GST control) | binding signal (ETV6): 1.28 fold enrichment (6-mer frequency, TF over GST control)

From paper PMC7862700, “An all-to-all approach to the identification of sequence-specific readers for epigenetic DNA modifications on cytosine”
